Source: PubChem (Broad Institute)
SIRT5 block – SIRT5 desuccinylase inhibitors, primary screen, biochemical, fluorescence imaging, single point, set 5; Purified SirT5, succinyl-peptide AMC, trypsin-coupled fluorescence; inhibition, % at 15 µM; hit rate 1.1% among 330,000; in the data active = inhibition above about 15%; inconclusive = no clear call, values can overlap the other calls
ERp5 block – inhibitors of ERp5-driven insulin aggregation, primary screen, biochemical, turbidity, absorbance 650 nm, single point; Protein disulfide-isomerase A6 (Homo sapiens), Q15084; 90 min; inhibition, % at 9.99 µM; hit rate 0.05% among 350,000; AID 651711, 2012;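 active = mean replicate inhibition above about 25%, with every replicate also reaching it, limit read from the data, passing the limit was not always enough; inconclusive = only one of those two criteria met; inactive = neither criterion met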
PDI inh – inhibitors of human PDI, primary screen, biochemical, turbidity, single point, plate reader; Protein disulfide-isomerase (Homo sapiens), P07237; hit rate 0.052% among 350,000; AID 588391, 2011; inhibition, % at 10 µM; PDI insulin aggregation turbidity, A650, 90 min;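 active = mean inhibition across replicates of 30% or more, whatever share of single replicates reach that level; inconclusive = mean inhibition below 30% while every single replicate reaches 30%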
HDAC3 inhib – HDAC3 deacetylase inhibitors, primary screen, biochemical, fluorescence, cell-free homogeneous; Histone deacetylase 3 (Homo sapiens), O15379; recombinant HDAC3, fluorogenic peptide/trypsin coupled; inhibition, % at 8.3 µM; hit rate 0.15% among 320,000; in the data active = inhibition above about 26%, passing the limit was not always enough; inconclusive = no clear call, values can overlap the other calls
ERAP1 inh – human ERAP1 aminopeptidase inhibitors, primary screen, biochemical, single point, plate reader; Endoplasmic reticulum aminopeptidase 1 (Homo sapiens), Q9NZ08; hit rate 0.15% among 340,000; recombinant ERAP1, Leu-AMC fluorescence, 60 min; inhibition, % at 10.7 µM;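 active = mean replicate inhibition of at least 30%, or all replicates individually reaching that 30% level; inactive = mean below 30% and not every replicate reaching it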;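 also: 0% = neutral control wells and 100% = L-leucinethiol positive control wells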
Target sequence (Q9NZ08 whole entry, looked up): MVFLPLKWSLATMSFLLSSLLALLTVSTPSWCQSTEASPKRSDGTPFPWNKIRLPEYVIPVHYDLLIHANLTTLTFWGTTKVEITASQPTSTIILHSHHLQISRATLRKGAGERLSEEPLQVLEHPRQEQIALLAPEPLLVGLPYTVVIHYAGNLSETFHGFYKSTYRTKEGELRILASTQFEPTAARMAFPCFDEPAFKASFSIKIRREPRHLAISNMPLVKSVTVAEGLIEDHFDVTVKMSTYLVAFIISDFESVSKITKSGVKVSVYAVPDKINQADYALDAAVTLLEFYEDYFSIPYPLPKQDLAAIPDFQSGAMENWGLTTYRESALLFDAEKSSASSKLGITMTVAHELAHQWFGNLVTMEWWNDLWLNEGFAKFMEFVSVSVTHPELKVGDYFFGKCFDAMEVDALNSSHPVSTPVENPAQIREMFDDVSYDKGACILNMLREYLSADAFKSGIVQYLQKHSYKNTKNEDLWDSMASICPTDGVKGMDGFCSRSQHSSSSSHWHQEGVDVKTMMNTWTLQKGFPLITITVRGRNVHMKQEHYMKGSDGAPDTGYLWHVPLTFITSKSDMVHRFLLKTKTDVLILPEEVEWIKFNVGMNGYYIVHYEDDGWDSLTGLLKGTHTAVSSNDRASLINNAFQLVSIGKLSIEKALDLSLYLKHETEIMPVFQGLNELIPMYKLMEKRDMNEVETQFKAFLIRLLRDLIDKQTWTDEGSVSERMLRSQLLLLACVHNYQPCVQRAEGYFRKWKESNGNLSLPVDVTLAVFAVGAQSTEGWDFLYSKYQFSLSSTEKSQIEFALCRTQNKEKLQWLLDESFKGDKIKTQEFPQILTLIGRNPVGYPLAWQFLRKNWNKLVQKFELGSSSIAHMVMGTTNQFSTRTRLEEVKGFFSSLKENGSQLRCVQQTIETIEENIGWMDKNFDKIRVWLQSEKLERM
* = called active by the depositor; ? = inconclusive; / = no result given. The sample as a whole holds a higher share of hits than the screen did.

SMILES | SIRT5 block | ERp5 block | PDI inh | HDAC3 inhib | ERAP1 inh
C#CCSc1cc(C(F)(F)F)nc(-c2ccccn2)n1 | 20.2* | -1.4 | 4.9 | -3.6 | -4.9
COc1ccc(C#Cc2ccc([C@@H]3[C@H]4CN(S(=O)(=O)c5ccccc5)CCCCN4[C@H]3CO)cc2)cc1 | 8.4 | 3.9 | / | / | 1.9
C=C(C)Cn1c(N2CCN(c3ccc(OC)cc3)CC2)nc2c1c(=O)n(C)c(=O)n2C | 29.3* | -6.9 | 8.6 | -9.2 | -3.6
COCC(=O)N1C[C@@H](C)[C@@H](OC)CN(C)C(=O)c2cc(NC(=O)Nc3cccc(F)c3)ccc2OC[C@@H]1C | 3.1 | 9.8 | / | / | -3.3
C[C@@H]1CN([C@H](C)CO)S(=O)(=O)c2ccc(C#Cc3ccc(F)cc3)cc2O[C@@H]1CN(C)S(=O)(=O)c1ccc(F)cc1 | 30.0* | -3.2 | / | / | 1.3
C[C@H]1CN([C@@H](C)CO)C(=O)c2cc(C3=CCCCC3)cnc2O[C@H]1CN(C)Cc1ccc(C(=O)O)cc1 | 0.7 | 14.1 | / | / | 0.1
CCC(=O)N(C)C[C@H]1Oc2cc(-c3ccc(C#N)cc3)ccc2S(=O)(=O)N([C@@H](C)CO)C[C@@H]1C | 3.2 | 85.4* | / | / | 0.6
C/C(=N\Nc1ccc(Cl)c(C(=O)O)c1)c1ccc(Br)s1 | 2.7 | 3.9 | -5.0 | 7.6 | 1.2
COc1ccccc1-c1cnc2c(c1)C(=O)N([C@@H](C)CO)C[C@H](C)[C@H](CN(C)C(C)=O)O2 | 0.5 | -1.5 | / | / | -3.5
O=S(=O)(c1ccccc1)N1CCCCN2[C@@H](CO)[C@H](c3ccc(C#CC4CCCC4)cc3)[C@@H]2C1 | 6.5 | -1.8 | / | / | 2.2
CC(C)CN(CC(C)C)S(=O)(=O)N1CCC(C(=O)NCCc2ccc(Cl)cc2)CC1 | 16.1* | 0.0 | 10.2 | 2.6 | -0.7
CC(C)N(Cc1cnn(C)c1)C(=O)c1ccc(OC2CCN(Cc3ccccn3)CC2)cc1 | 16.8* | -2.3 | -0.5 | 5.2 | -4.7
Cn1cccc1/C=C1\SC(=S)N(NC(=O)c2ccccc2O)C1=O | 5.1 | 0.4 | -1.1 | 8.6 | /
COc1ccccc1C#Cc1ccc2c(c1)[C@@H]1[C@@H](CCN1S(=O)(=O)c1cccc(C)c1)[C@H](CO)N2 | 8.5 | 14.1 | / | / | -2.1
COc1cccc(C(=O)Nc2ccc3c(c2)C(=O)N(C)C[C@H](OC)[C@@H](C)CN(CCc2ccccc2)[C@H](C)CO3)c1 | 20.3* | 3.8 | / | / | /
N#Cc1ccc(-c2ccc([C@H]3[C@H](CO)N4C(=O)CN(C(=O)C5CC5)C[C@@H]34)cc2)cc1 | -3.8 | -10.0 | / | / | 38.4*
CC(/C=C1\SC(=S)N(c2ccc(C(=O)O)cc2)C1=O)=C\c1ccccc1 | 34.4* | ? | 1.5 | 5.5 | -0.2
CCOc1ccc(NC(=O)CN(C)C(=O)Cn2cnc3c2c(=O)n(C)c(=O)n3C)cc1OCC | 1.3 | 2.2 | -0.3 | 0.5 | 30.2*
CC(C)c1ccc(OC(=O)c2cccc(S(=O)(=O)N3CCN(C)CC3)c2)cc1 | -1.8 | 3.8 | 0.4 | 18.8 | 105.8*
O=C(CN1CCOCC1)N[C@H]1CC[C@H](CCNC(=O)C2CCC2)O[C@H]1CO | 3.7 | 1.0 | / | / | -1.3
Cc1c(C(=O)N2CC3(CC(c4cccc(NC(=O)[C@H]5CCC(=O)N5)c4)=NO3)C[C@@H]2C(N)=O)cc([N+](=O)[O-])cc1[N+](=O)[O-] (stereo partly drawn) | / | 2.0 | 2.9 | 4.6 | -3.6
O=C(O)C(Cc1ccccc1)N1C(=O)/C(=C/C=C/c2ccco2)SC1=S (stereo not drawn) | 44.9* | 6.3 | 13.0 | / | 15.0
CN1CCN(S(=O)(=O)c2cccc(C(=O)Oc3ccc(C(C)(C)C)cc3)c2)CC1 | -6.6 | 5.9 | 2.0 | 1.7 | 0.7
CCOc1ccccc1OCCCC(=O)Nc1ccc(S(=O)(=O)Nc2cc(C)nc(C)n2)cc1 | 2.2 | -2.7 | -11.4 | / | 30.2*
C[C@H]1CN([C@@H](C)CO)C(=O)c2cc(-c3cccc(C(=O)N(C)C)c3)cnc2O[C@@H]1CN(C)S(=O)(=O)c1ccccc1 | 5.9 | 0.3 | / | / | 1.1
SMILES | SIRT5 block | ERp5 block | PDI inh | HDAC3 inhib | ERAP1 inh
C[C@H]1CN([C@@H](C)CO)C(=O)c2cc(-c3cccc(F)c3)cnc2O[C@H]1CN(C)C(=O)C1CCCCC1 | -3.9 | 1.5 | / | / | 1.5
COC(=O)C[C@H]1C[C@H]2c3cc(NC(=O)CN(C)C)ccc3O[C@H]2[C@@H](CO)O1 | 6.4 | 1.2 | / | / | 2.9
C[C@@H]1CN([C@@H](C)CO)C(=O)Cc2cc(NC(=O)c3ccncc3)ccc2O[C@H]1CN(C)Cc1ccc(C(=O)O)cc1 | -2.4 | 10.4 | / | / | -0.2
COc1ccccc1C(=O)N1C[C@H]2[C@@H](c3ccccc31)[C@@H](CO)N2Cc1ccc(F)cc1 | 16.3* | 4.2 | / | / | 0.1
CS(=O)(=O)n1nc(OC(=O)c2cccc3ccccc23)cc1N | / | / | 3.4 | 7.6 | /
C/C=C/c1cnc2c(c1)C(=O)N([C@H](C)CO)C[C@H](C)[C@@H](CN(C)C(=O)Nc1c(C)noc1C)O2 | 8.1 | 17.4 | / | / | 0.2
CC(=O)N1[C@@H]2c3ccc(-c4ccccc4)c(=O)n3C[C@H]1[C@H](CO)[C@H]2C(=O)N1CCN(C)CC1 | -28.3 | -0.1 | / | / | 1.4
O=C(C[C@@H]1C[C@H]2c3cc(NC(=O)NC4CCCCC4)ccc3O[C@H]2[C@@H](CO)O1)NCCc1ccccc1 | -10.7 | 4.9 | / | / | 1.0
COc1cccc(OC)c1OCCN1CCCC1 | 20.6* | 5.1 | -1.5 | 1.3 | -1.5
C/C=C/c1cnc2c(c1)C(=O)N([C@@H](C)CO)C[C@H](C)[C@@H](CN(C)C(=O)NC1CCCC1)O2 | 17.2* | -4.2 | / | / | 1.5
Cc1ccc(-c2cnc3c(c2)C(=O)N([C@@H](C)CO)C[C@H](C)[C@H](CN(C)C)O3)cc1 | 16.0* | -3.5 | / | / | -0.9
Cc1ccc(S(=O)(=O)N2CCc3ccccc3C2)cc1 | -1.8 | 3.9 | 2.9 | 1.3 | 1.2
CCCN1[C@@H]2c3ccc(-c4ccccc4F)c(=O)n3C[C@@H]2[C@@H](CO)[C@@H]1C(=O)NC1CCC1 | -0.9 | 3.6 | / | / | 0.8
O=C(CNC(=O)C1COc2ccccc2O1)N/N=C\c1ccc(Br)cc1 (stereo not drawn) | 22.7* | -7.2 | 1.8 | -4.1 | 2.9
CCCC(=O)n1nc(-c2ccc(OC)cc2)nc1N | / | / | -5.9 | 7.8 | /
COCCn1c(=N)c(C(=O)NCc2ccco2)cc2c(=O)n3cc(C)ccc3nc21 | / | 6.4 | 0.2 | -92.0 | 65.9*
